Screening data (PubChem BioAssay)
CF NFkB inh – inhibitors of PAF-induced NF-kB signaling, primary screen, cell-based, GFP fluorescence, uHTS; KKLEB NF-kB-GFP reporter, GFP fluorescence overnight; inhibition, % at 5 µM; 360,000 compounds, 0.86% hits;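 active = at least 50% inhibition at 5 µM, scaled per plate between neutral and stimulator controls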;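 also: PAF is a Pseudomonas aeruginosa culture filtrate used as stimulus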
KKLEB cytotox – cytotoxicity in KKLEB CF airway cells, primary screen, cytotoxicity control for CF NF-kB inhibitor project, cell-based, uHTS, fluorescence assay plates | activity change (cytotoxicity), % at 5 µM | AID 602141, 2011 | KKLEB CF airway cells viability, ATPlite luminescence, overnight; active compounds read low; cells stimulated with P. aeruginosa culture filtrate | 360,000 compounds, 0.36% hits;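 active = corrected activity change at or below -50% at 5 µM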
Peg3 prom inh – Peg3 promoter-driven luciferase inhibitors, primary screen, cell-based, HeLa, luciferase luminescence. AID 588405, 2011. 360,000 compounds, 1.7% hits. HeLa PEG-Prom luciferase reporter, overnight. inhibition, % at 20 µM;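 active = inhibition of at least 50% at 20 µM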
TROY signal inh – inhibitors of TROY-driven NF-kB signaling, primary screen, Q293 LMP1-TROYcd cells, NF-kB luciferase, uHTS. Q293 LMP1-TROYcd NF-kB luciferase reporter, 4 h. inhibition, % at 10 µM. 360,000 compounds, 0.98% hits. AID 1347056, 2019;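 active = compounds whose plate-normalised and pattern-corrected inhibition of the luciferase reporter signal at the single screening dose is 50% or more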
TWEAK Fn14 block – inhibitors of TWEAK-Fn14 signaling, primary screen, luciferase reporter cells, uHTS | TWEAK-stimulated Fn14 reporter cells, luciferase luminescence, 8 h | inhibition, % at 10 µM | 360,000 compounds, 2% hits | AID 1159606, 2016; in the data active = inhibition above about 50%
HIF-2a block – HIF-2a reporter inhibitors, primary screen, luminescence, 786-0 RCC cells; inhibition, % at 18.8 µM; 360,000 compounds, 0.72% hits; AID 624352, 2012; 786-0 RCC cells HIF-2a reporter, luciferase luminescence, overnight;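 active = inhibition of the luminescence signal of 40% or more relative to plate controls, in a single-dose primary screen at 18.75 µM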
Mdm2-MdmX confirm – retested Mdm2-MdmX interaction blockers, confirmation, cell-based, luminescence, single concentration, set 2. SaOS-2 split-luciferase Mdm2/MdmX complementation. shares compounds with HIF-2a block. inhibition, % at 8 µM. 740 compounds, 99% hits;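 active = mean inhibition of the luminescence signal across two replicates at or above 26 percent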
Target sequence (O15151 whole entry, looked up): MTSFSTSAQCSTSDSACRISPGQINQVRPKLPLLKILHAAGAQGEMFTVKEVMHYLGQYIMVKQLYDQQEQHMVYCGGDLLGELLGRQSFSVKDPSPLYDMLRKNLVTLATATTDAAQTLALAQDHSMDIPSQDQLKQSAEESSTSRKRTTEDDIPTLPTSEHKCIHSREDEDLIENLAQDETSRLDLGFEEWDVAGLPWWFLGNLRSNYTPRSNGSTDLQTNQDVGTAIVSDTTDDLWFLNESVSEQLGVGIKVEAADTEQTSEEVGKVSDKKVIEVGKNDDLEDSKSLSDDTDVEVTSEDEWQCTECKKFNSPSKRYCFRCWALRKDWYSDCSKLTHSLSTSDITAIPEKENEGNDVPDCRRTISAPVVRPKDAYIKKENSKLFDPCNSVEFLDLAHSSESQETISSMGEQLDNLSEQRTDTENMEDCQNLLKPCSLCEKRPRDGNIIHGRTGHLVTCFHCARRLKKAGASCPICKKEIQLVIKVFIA
Target sequence (Q00987 whole entry, looked up): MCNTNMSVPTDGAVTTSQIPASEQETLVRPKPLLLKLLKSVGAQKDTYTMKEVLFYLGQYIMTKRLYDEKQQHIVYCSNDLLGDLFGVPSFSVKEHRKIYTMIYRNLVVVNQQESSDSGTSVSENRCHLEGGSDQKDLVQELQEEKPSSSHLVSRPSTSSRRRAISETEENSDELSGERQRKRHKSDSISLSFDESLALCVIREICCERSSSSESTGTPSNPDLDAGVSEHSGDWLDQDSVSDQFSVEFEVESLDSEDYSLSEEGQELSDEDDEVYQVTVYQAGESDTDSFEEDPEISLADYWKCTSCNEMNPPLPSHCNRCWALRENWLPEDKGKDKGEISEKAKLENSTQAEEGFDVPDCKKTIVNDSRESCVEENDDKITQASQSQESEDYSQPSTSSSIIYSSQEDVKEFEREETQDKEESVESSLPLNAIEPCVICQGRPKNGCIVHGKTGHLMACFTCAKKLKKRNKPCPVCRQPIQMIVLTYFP
HIF-2a inh conf – HIF-2a reporter inhibitor retest, confirmation, luminescence, 786-0 RCC cells | AID 651580, 2012 | 1,800 compounds, 56% hits | shares compounds with HIF-2a block | HIF-2a luciferase reporter luminescence, overnight | inhibition, % at 18.8 µM;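 active = mean inhibition across four replicates of at least 40 percent at the single tested concentration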
HIF-1a counter – HIF-1a luciferase reporter signal reduction – MiaPaCa-2 cells, single concentration, counter-screen for HIF-2a inhibitor project, confirmation. shares compounds with HIF-2a block. MiaPaCa-2 HIF-1a luciferase reporter, desferoxamine, overnight. inhibition, % at 18.8 µM. 1,800 compounds, 72% hits;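 active = mean inhibition of the reporter signal across four replicates at the single tested dose of 50% or more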
Numbers stand for hits; - = inactive; . = no result shown. Only some compounds are listed: those with a hit (about 4% of all), similar ones and a draw of the others.

SMILES | CF NFkB inh | KKLEB cytotox | Peg3 prom inh | TROY signal inh | TWEAK Fn14 block | HIF-2a block | HIF-2a inh conf | HIF-1a counter | others
COc1ccc(OC)c2sc(N(CCN(C)C)C(=O)/C=C/c3cccs3)nc12 | 68 | -98 | 104 | - | - | 78 | - | 72
COc1cc2ccccc2cc1C(=O)Nc1ccc(Br)cn1 | - | - | - | - | - | - | . | .
Cc1ccc(CS(=O)(=O)c2ncc(Cl)c(C(=O)Nc3nnc(C(C)C)s3)n2)cc1 | 85 | -86 | 110 | 60 | 100 | 76 | 88 | 106
O=C(CC(c1ccccc1)c1ccccc1)Nc1ccncc1 | - | - | - | - | - | - | . | .
O=C(N/N=C/c1ccc([N+](=O)[O-])s1)c1ccccc1Br | - | - | - | - | - | 70 | 76 | 91
CCc1ccc(S(=O)(=O)ON2C(=O)c3ccccc3C2=O)cc1 | - | - | 51.3 | - | - | 46.1 | 51.0 | -
CC1=C(C(=O)OCc2ccc3c(c2)OCO3)C(c2ccc(F)cc2)NC(=O)N1 (stereo not drawn) | 86 | - | 55 | 55 | 87 | - | . | . | Mdm2-MdmX confirm=97
Cc1nc2ccc(NC(=O)c3nn(CC(C)C)c(=O)c4ccccc34)cc2s1 | - | - | - | - | - | - | . | . | Mdm2-MdmX confirm=93
O=C(O)c1ccc(-n2cccc2/C=C2/NC(=O)N(c3cccc(Cl)c3)C2=O)cc1 | - | - | - | - | - | - | . | .
Cc1ccc(C(=O)NC(=S)Nc2ccc(-c3cc4ccccc4oc3=O)cc2)c(C)c1 | - | - | - | . | - | 81 | 76 | 56
Cc1cc(C)c(C(=O)/C=C/c2cccc3ccccc23)c(=O)[nH]1 | - | - | 96 | 54 | 95 | 85 | 92 | 105 | Mdm2-MdmX confirm=103
Cc1cccc(CS(=O)(=O)c2ncc(Cl)c(C(=O)Nc3c(C)cccc3C)n2)c1 | 98 | -66 | 103 | 67 | 90 | 47 | 68 | 90 | Mdm2-MdmX confirm=103
CCCNC(=O)c1nnsc1S(=O)c1ccc(Cl)cc1 (stereo not drawn) | 84 | - | 104 | 59 | 72 | 44 | - | 99
OCCCN=c1cc(-c2ccccc2)oc2ccc(Cl)cc12 | - | - | - | - | - | - | . | .
CC(C)(C)NC(=O)CN(C(=O)CCC(=O)Nc1nccs1)c1ccccc1F | - | - | - | - | - | - | . | .
Cn1nnnc1Sc1ncnc2scc(-c3cccc4c3sc3ccccc34)c12 | - | - | 98 | - | - | 62 | - | 102
O=C(COc1ccccc1)Nc1ccc(S(=O)(=O)N2CCCC2)cc1 | - | - | - | - | - | - | . | .
O=C1CC[C@@H]2CC(N3CCN(c4ccccc4)CC3)C[C@@H]3CCN1[C@H]23 (stereo partly drawn) | - | - | - | - | - | - | . | .
CCOC(=O)C1(c2ccccc2)NC(c2ccccc2C)C2C(=O)N(c3ccc4c(c3)OCO4)C(=O)C21 (stereo not drawn) | - | - | - | - | - | - | . | .
CCOc1ccc(N2C(=O)/C(=C/c3cc(OC)c(OC)c(OC)c3)N(CC(=O)OC)C2=S)cc1 | - | - | - | - | - | 48 | - | -
CC(C)(C)c1ccc(C(=O)NCCOc2ccccc2F)cc1 | - | - | 67 | 75 | 95 | 41 | 61 | 73
O=C(COC(=O)c1ccccc1)NC1CCCCCC1 | - | - | - | - | - | - | . | .
CN(C(=O)CCCN1CCCC1=O)C1CCCN(Cc2ccccc2F)C1 (stereo not drawn) | - | - | - | - | - | - | . | .
COc1ccc([N+](=O)[O-])cc1/C=N/NC(=O)Cc1ccccc1 | - | - | - | - | - | - | . | .
N=c1c2c(-c3ccccc3)c(-c3ccccc3)n(Cc3ccco3)c2ncn1CCCn1ccnc1 | - | - | 66 | - | - | 69 | - | 74
SMILES | CF NFkB inh | KKLEB cytotox | Peg3 prom inh | TROY signal inh | TWEAK Fn14 block | HIF-2a block | HIF-2a inh conf | HIF-1a counter | others
O=C(N/N=C/c1ccc2c(c1)OCO2)c1cccs1 | - | - | - | - | - | - | . | .
CC(NC(=O)Cn1nc(C(F)(F)F)c2c1CCC2)c1ccccc1 (stereo not drawn) | - | - | - | - | - | - | . | .
O=C(O)c1cc(-c2ccccc2Cl)n(-c2ccc(F)cc2)n1 | - | - | - | - | - | - | . | .
Cc1cccc(C(=O)Nc2ccc(C(=O)/C=C/c3cccnc3)cc2)c1 | - | - | 109.3 | - | - | 76.1 | - | 104.5
CN1CCN(c2ccc(NC(=O)c3ccc([N+](=O)[O-])o3)cc2Cl)CC1 | 80.3 | - | 100.1 | - | - | 57.4 | 55.8 | 58.8
Cc1ccc(Cl)c(NC(=O)COC(=O)c2ccccc2C(=O)c2ccc(Cl)c([N+](=O)[O-])c2)c1Cl | 94 | -99 | 100 | 65 | 100 | 97 | - | 108
CC(=O)N1CCN(c2ccc(NCc3ccc(C)s3)cc2)CC1 | - | - | - | - | - | - | . | .
COc1cc(CC(=O)Nc2nc(-c3ccccc3)c(C(C)=O)s2)cc(OC)c1OC | - | - | - | - | - | - | . | .
COc1ccc(N(C(=O)CCl)C(C(=O)NCCc2ccccc2)c2cccs2)cc1Cl (stereo not drawn) | 89 | -104 | 102 | - | 52 | 95 | 99 | 103
C=C(CN(C)C)C(=O)c1ccc(C)cc1C | - | - | 99 | - | - | 90 | 96 | 74
COc1ccc(-c2ccc(CCC(=O)O)n2-c2cc(OC)ccc2OC)cc1 | - | - | - | - | - | - | . | .
Cc1ccc(C(=O)OC(C)C(=O)NC2CCCCC2)cc1S(=O)(=O)N1CCCCC1 (stereo not drawn) | - | - | - | - | - | - | . | .
COc1ccc(C)cc1NC(=O)CNC(C)C(=O)Nc1ccc(C(C)=O)cc1 (stereo not drawn) | - | - | - | - | - | - | . | .
CCSc1nc(-c2ccccc2)c2cc(Cl)ccc2n1 | - | - | - | - | - | - | . | .
